# Source: ChEMBL document CHEMBL3433997, “St. Jude Leishmania screening dataset” (2016)
# Values joined by “and” are separate entries in the source; they are usually repeats but may differ in a detail not shown here. Equal values may be shown once.
# Tests used:
# Assay type in all cases: functional
# [1] = target: Solute carrier family 2, facilitated glucose transporter member 1 (Homo sapiens) (UniProt P11166); assay: ST_JUDE_LEISH: Cytotoxicity at 2uM final concentration against transgenic Leishmania Mexicana promastigotes LmGLUT1 that are glucose transport deficient and complemented with the human glucose transporter GLUT1. Activity is measured by DNA content using SYBR green in vitro
# Sequence of Solute carrier family 2, facilitated glucose transporter member 1 (Homo sapiens) (P11166 whole entry): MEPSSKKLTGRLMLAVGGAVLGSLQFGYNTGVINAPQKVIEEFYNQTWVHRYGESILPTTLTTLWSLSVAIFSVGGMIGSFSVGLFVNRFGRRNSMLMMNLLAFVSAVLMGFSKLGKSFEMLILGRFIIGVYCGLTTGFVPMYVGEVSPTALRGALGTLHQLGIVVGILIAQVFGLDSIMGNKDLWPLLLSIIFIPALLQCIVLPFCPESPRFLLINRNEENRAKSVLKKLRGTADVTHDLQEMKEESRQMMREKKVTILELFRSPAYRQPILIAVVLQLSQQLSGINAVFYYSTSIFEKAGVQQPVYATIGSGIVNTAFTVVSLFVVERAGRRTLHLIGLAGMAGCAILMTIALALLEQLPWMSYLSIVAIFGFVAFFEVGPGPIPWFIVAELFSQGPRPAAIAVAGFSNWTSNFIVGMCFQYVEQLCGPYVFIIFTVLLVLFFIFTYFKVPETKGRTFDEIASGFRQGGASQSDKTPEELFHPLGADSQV
# [2] = target: Hexose transporter 1 (Plasmodium falciparum) (UniProt O97467); assay: ST_JUDE_LEISH: Cytotoxicity at 2uM final concentration against transgenic Leishmania Mexicana promastigotes LmPfHT that are glucose transport deficient and complemented with the Plasmodium falciparum hexose transporter. Activity is measured by DNA content using SYBR green in vitro
# [3] = target: Glucose transporter (Leishmania mexicana) (UniProt O61059); assay: ST_JUDE_LEISH: Cytotoxicity at 2uM final concentration against transgenic Leishmania Mexicana promastigotes LmGT2 that are glucose transport deficient and complemented with the L. Mexicana glucose transporter 2. Activity is measured by DNA content using SYBR green in vitro
Structure (SMILES),inhibition [1],inhibition [2],inhibition [3]
Cn1cncc1-c1ccc2ncnc(Nc3ccc(OCc4ccccc4)cc3)c2c1,0.55%,1.48%,0.29%
Cc1nc(-c2cccc(Nc3ccnc4cc(-c5nccs5)ccc34)c2)no1,2.59%,2.43%,2.74%
CCN(CC)CCN(Cc1ccc(-c2ccc(C(F)(F)F)cc2)cc1)C(=O)Cn1c(CCc2ccccc2F)nc(=O)c2ccccc21,3.8%,3.39%,2.3%
Cc1ccccc1OCC(O)CNC1CCC(NCC(O)COc2ccccc2C)CC1 (configuration not stated),10.2%,10.5%,5.8%
COc1ccc(CN2CCC(N3CCc4cc(NC(=O)c5cc(C)on5)ccc43)C2)cc1Cl (configuration not stated),-0.2%,-3.51%,0.69%
Cc1cc(N[C@@H](C)C(=O)Nc2ccccc2)nc(NCCc2ccc(F)cc2)n1,2.77%,4.77%,1.18%
CN(C)CCCNCc1cn(S(=O)(=O)c2ccccc2Cl)c2ccccc12,5.36%,5.25%,7.6%
Cc1cc(N)nc2ccc(-c3cccc(CN)c3)cc12,0.78%,0.76%,-2.14%
COc1ccc(-c2csc(NC(=O)CCC(=O)O)n2)cc1OC,0.77%,1.36%,3.83%
c1ccc2cc3c(Nc4ccc(N5CCCCCC5)cc4)ccnc3cc2c1,0.03%,0.23%,0.24%
O=C(Cc1cccc2ccccc12)N1CCc2cc3nccc(N4CCN5CCC[C@H]5C4)c3cc21,8.63%,7.78%,10%
COc1ccc2ccccc2c1CCCCN1CCN(CC(c2ccc(F)cc2)N2CCC2)CC1 (configuration not stated),4.25%,3.64%,3.18%
Cc1cc2ncn(-c3ccnc(N4CCN(CCCN5CCCC5)CC4)n3)c2cc1C,4.77%,3.43%,2.01%
COC(=O)C(C)NCC(=O)c1ccccc1 (configuration not stated),6.16%,6.12%,6.79%
O=C(Nc1cccc(-c2ccc(-c3nc4ccccc4[nH]3)cc2)c1)Nc1ccc2c(c1)OCO2,1.14%,1.8%,0.06%
CCn1ccc2c3c(N)nc(N)nc3ccc21,1.21%,2.13%,-1.34%
CCC(CC(NCCCCNC(=O)c1ccc(NC(=O)c2ccc(Cl)cc2)cc1)c1ccccc1)c1ccccc1OC (configuration not stated),1.72% and 1.8%,1.83% and 1.71%,1.46% and -1.08%

Structure (SMILES),inhibition [1],inhibition [2],inhibition [3]
Cc1[nH]c(C)c(-c2ccc(-c3ccc(OC(F)(F)F)cc3)cc2)c(=O)c1Cl,4.71%,3.77%,-2.04%
COc1ccc2nccc([C@@H](O)CN3CCC(NC[C@H](Cc4ccccc4)NC(=O)OC(C)(C)C)CC3)c2c1,3.73%,2.02%,2.75%
O=C(/C=C/c1ccc(Cl)c(Cl)c1)NCCCCCN1CCC(NC(=S)Nc2ccc(F)cc2F)CC1,16.5%,14.9%,14.5%
CC(C)CN1CCN(CCNc2c3ccccc3nc3ccccc23)CC1,83%,83.1%,81.3%
Fc1ccc(CNc2ncc(-c3ccsc3)c(-c3nccs3)n2)cc1,0.01%,4.04%,0.95%
NC(=O)COc1c(C2CCN(CCN3CCC(CNC(=O)c4ccc(-c5ccc(C(F)(F)F)cc5)cc4)CC3)CC2)ccc2c1CCCC2,4.85%,4.29%,3.32%
CCCOc1cc(OCCC)cc(-c2ccc(C(=O)Nc3ccc4ccc(C)nc4c3)c(=O)[nH]2)c1,1.35%,0.78%,3.33%
CN1CCN(CCCN(Cc2cccc(-c3cccc(CNCCc4ccccc4)c3)c2)C(=O)Nc2ccccc2)CC1,8.85%,9.55%,7.52%
CCCCCCCCCn1c(NCc2cc(Cl)ccc2O)nc2ccccc21,2.6%,1.33%,0.42%
CC(=O)NCCNc1cc(N2CCc3ncnc(Nc4ccc(OCc5c(F)cccc5F)c(Cl)c4)c3C2)ncn1,0.69%,1.6%,1.84%
NCc1ccc(CNCc2ccc(-c3ccc(-c4nc5cc(F)ccc5[nH]4)cc3)cc2)cc1,10.3%,5.39%,5.05%
COc1cccc(CC(=O)N2CCC(n3c(C)nc4ccc(C)cc43)CC2)c1,1.58%,1.46%,1.1%
Cc1ccc(NC(=O)c2ccc3ncccc3c2)cc1OC1CCN(CCC(C)C)C1 (configuration not stated),2.61%,3.22%,3.54%
Cc1ccc(NC(=O)c2cccc(N3CCN(c4ccncc4)CC3)c2)cc1F,10.8%,9.25%,15.6%
Cn1c(=O)n(C)c2cc(CNCCNc3ccnc4cc(Cl)ccc34)ccc21,2.25%,3.88%,0.4%
COc1cc(NCCCNC(=O)c2ccc(Cl)c(Cl)c2)nc2ccccc12,5.42%,5.69%,5.08%
COc1cc(C)nc2ccc(NC(=O)COCC(=O)Nc3ccc4nc(C)cc(OC)c4c3)cc12,4.3%,3.83%,3.64%
